Bioassay records: PubChem, Center for Chemical Genomics, University of Michigan
Dicer inh: inhibitors of Dicer pre-microRNA processing, primary screen, biochemical, cat-ELCCA, chemiluminescence; Endoribonuclease Dicer (Homo sapiens), Q9UPY3; cat-ELCCA pre-miR-21 Dicer processing; active compounds read high; z-score at 25 µM; 47,000 tested, 6% active; AID 1347074, 2019; in the data active means z-score above about 3, passing the limit was not always enough;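 further: higher signal means more uncleaved substrate so more Dicer inhibition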
Of the large screens only hits and unclear results are named; the others gave an inactive call. This excerpt belongs to a sample that is enriched for hits.

CC(C)(CO)NC(=O)C1CC(c2cccc(Br)c2)=NO1 (centres undefined)	none
COCCCNC(=O)Cn1cnc2c1c(=O)n(C)c(=O)n2C	none
CCOc1cc(C2Nc3c(C)cccc3-c3cc(C)nn32)ccc1O (centres undefined)	Dicer inh 3.63
CSc1ccc(CN2CCN(Cc3ccc4c(c3)OCO4)CC2)cc1	none
O=c1[nH]c2ccccc2nc1/C=C/c1cccs1	none
Oc1ccc2ccccc2c1N=Nc1ccccc1F	none
Cc1cc(C(=O)Nc2ccc(F)cc2)c(C)o1	none
O=[N+]([O-])c1cc(Cl)c(-n2cccc2)cc1Sc1ccc(Cl)cc1	none
O=c1c2c(nc(NCCO)n1-c1ccccc1)-c1ccccc1CC21CCCC1	Dicer inh 4.1
CCOc1ccc(-c2n[nH]c(C)c2-c2ccccc2)c(O)c1	Dicer inh 5.1
Cc1cc(=O)n2[nH]c(-c3cccs3)cc2n1	none
Cc1cc(C)nc(SCC(=O)c2ccc(O)c(O)c2)n1	Dicer inh 3.1
COc1ccc(CNc2ncc(-c3ccc(Br)cc3)n2C)cc1OC	none
Cc1cc2n(n1)C(c1ccccc1O)Nc1ccccc1-2 (centres undefined)	none
CC(=O)c1sc(C(=O)O)c(-c2ccco2)c1-c1ccco1	none
O=C1c2ccccc2C2N1CCCN2S(=O)(=O)c1cccc(C(F)(F)F)c1 (centres undefined)	none
c1ccc(-c2csc(NN=C3Cc4ccccc4C3)n2)cc1	none
COc1ccc(OCc2nn3c(Cc4ccccc4)nnc3s2)cc1	none
Cc1ccc(-c2nc(NC(=O)c3ccccc3)sc2C)cc1Cl	none
O=C(Nc1ccc2ccccc2n1)Nc1cccs1	none
O=C(O)CCC(=O)N1c2ccccc2NC2=C(C(=O)CC(c3ccccc3)C2)C1c1cccc(F)c1 (centres undefined)	none
CC(C)(C)c1ccc(C(=O)NCC(=O)O)cc1	none
O=C(Nc1nc(-c2ccc(F)c(F)c2)cs1)Nc1ccc(Cl)cc1Cl	none
CC(=O)Oc1c(I)c(=O)n(C)c2ccccc12	none
COc1ccc2oc(-c3ccc(C)c(N)c3)nc2c1	none
CC(=O)NC(NCc1ccccc1)(C(F)(F)F)C(F)(F)F	none
O=C(O)CCCN1CCS(=O)CC1	none
O=C(CSc1nc2ccccc2[nH]1)N1CCc2ccccc21	Dicer inh 3.1
CCc1ccccc1N1CC(O)=C(c2nc3ccccc3c(=O)[nH]2)C1=N	Dicer inh 4.9
CNC(=O)NC(=O)Cn1nc2n(c1=O)-c1ccccc1SC2	none
Cc1cc(=O)n(-c2nc3ccccc3[nH]2)[nH]1	Dicer inh 4.29
COCCOC(=O)C1=C(C)NC2=C(C(=O)CC(c3cccs3)C2)C1c1coc2ccccc2c1=O (centres undefined)	none
O=C(O)[C@H]1CCCC[C@H]1C(=O)NCCC1=CCCCC1	none
Nc1c(Br)cc(Br)cc1C(=O)O	none
Fc1ccc(Nc2nc(-c3ccc(F)c(F)c3)cs2)c(F)c1	Dicer inh 60
CCOC(=O)c1cc(CC)sc1NC(=S)Nc1cccc(Cl)c1	Dicer inh 7.1
COc1cccc(Oc2c(C(F)(F)F)oc3cc(OC)ccc3c2=O)c1	none
O=C1C2=C(c3ccccc3)c3cc(Cl)ccc3C2Sc2ccccc21 (centres undefined)	none
O=C1CC(/C=C/c2ccccc2)(Nc2ccc([N+](=O)[O-])cc2)C(=O)N1C1CCCCC1 (centres undefined)	none
CC(C)CCn1c(C2CC(=O)N(c3ccccc3)C2)nc2ccccc21 (centres undefined)	Dicer inh 3.7
COc1ccc(C2=CC(c3ccc(N(C)C)cc3)n3nnnc3N2)cc1 (centres undefined)	none
O=C1CC(C(=O)Nc2cccc(F)c2)n2c(nc3ccccc32)N1 (centres undefined)	none
Cn1c(-c2ccc(F)cc2)cnc1NCc1ccccc1Cl	none
CCOc1ccc(N=c2ssc(SC)c2-c2ccccc2)cc1	none
Nc1cccc(NC(=O)c2ccccc2O)c1	Dicer inh 5.88
O=C(O)CCCNC1=NCCS1	none
COc1cc(Br)c(C2CC(=O)NC(C)=C2C(=O)OC2CCCC2)cc1OC (centres undefined)	none
O=C(CCSc1nc(-c2ccco2)cc(C(F)(F)F)n1)Nc1cnn(Cc2ccccc2)c1	none
O=C(Nc1cnc2sc3ccccc3n2c1=O)c1ccc(F)cc1	none
Cc1ccc(C)n1-c1nn(S(=O)(=O)c2ccccc2)c2cccc(F)c12	none
S=C(NCCNC(=S)Nc1ccccc1Cl)Nc1ccccc1Cl	none
O=C(O)CSc1nnc2c(n1)[nH]c1ccccc12	none
Cc1cc(C)nc(SCc2ccccc2)n1	none
CCCCN(C)Cc1c(C)[nH]c2ccc(OCC)cc2c1=O	none
COCCCN=C1NC(=O)C(CC(=O)Nc2cc(Cl)ccc2Cl)S1 (centres undefined)	none
CCCS(=O)(=O)c1c(S(=O)(=O)CCC)c2c(C)cccn2c1C(=O)OC	none
O=C(NC(=O)c1ccccc1Cl)c1ccccc1O	none
O=c1c(Cc2ccc([N+](=O)[O-])cc2)c(-c2ccccc2)sc2ccccc12	Dicer inh 3.6
